# Assay results: PubChem BioAssay AID504327 (National Center for Advancing Translational Sciences (NCATS), 2011)
# Hit rate of the full screen: of about 390,000 compounds, about 820 (0.21%) were called active. Not shown: some 3% with an inconclusive outcome. Many of the other results were omitted from the sample, so actives are more common in it than they were. Values without a mark were called inactive. Calls come from the whole dose curve; as a rule, active = well fitted inhibition curve with a large enough effect; inconclusive = small, poorly fitted or top-dose-only effect, or another doubt; inactive = no such curve, though single readings can be large or run the other way.
# Target: Histone acetyltransferase KAT2A (Homo sapiens) (UniProt Q92830)
# Experiment: qHTS Assay for Inhibitors of GCN5L2
# Conditions: GCN5L2 HAT assay, ThioGlo1 CoA-SH fluorescence; series mostly up to 58.9 µM; activity change, negative = inhibition: at the top concentration
# Method in brief: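 GCN5L2 (20nM final) in 50mM HEPES, 0.1mM EDTA pH 7.5, 0.01% Tween-20 was preincubated 15 min at room temperature with compound, then given ThioGlo1 (50uM), H3(1-25) peptide (75uM) and acetyl-CoA (70uM); CoA-thiol fluorescence (Ex340/Em540) was read at 0 and 20 min.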
# % is set by controls: 0 for no effect and ±100 for the full control effect; potency is the fitted concentration of half-maximal effect.
# Sequence of Histone acetyltransferase KAT2A (Homo sapiens) (Q92830 whole entry, looked up): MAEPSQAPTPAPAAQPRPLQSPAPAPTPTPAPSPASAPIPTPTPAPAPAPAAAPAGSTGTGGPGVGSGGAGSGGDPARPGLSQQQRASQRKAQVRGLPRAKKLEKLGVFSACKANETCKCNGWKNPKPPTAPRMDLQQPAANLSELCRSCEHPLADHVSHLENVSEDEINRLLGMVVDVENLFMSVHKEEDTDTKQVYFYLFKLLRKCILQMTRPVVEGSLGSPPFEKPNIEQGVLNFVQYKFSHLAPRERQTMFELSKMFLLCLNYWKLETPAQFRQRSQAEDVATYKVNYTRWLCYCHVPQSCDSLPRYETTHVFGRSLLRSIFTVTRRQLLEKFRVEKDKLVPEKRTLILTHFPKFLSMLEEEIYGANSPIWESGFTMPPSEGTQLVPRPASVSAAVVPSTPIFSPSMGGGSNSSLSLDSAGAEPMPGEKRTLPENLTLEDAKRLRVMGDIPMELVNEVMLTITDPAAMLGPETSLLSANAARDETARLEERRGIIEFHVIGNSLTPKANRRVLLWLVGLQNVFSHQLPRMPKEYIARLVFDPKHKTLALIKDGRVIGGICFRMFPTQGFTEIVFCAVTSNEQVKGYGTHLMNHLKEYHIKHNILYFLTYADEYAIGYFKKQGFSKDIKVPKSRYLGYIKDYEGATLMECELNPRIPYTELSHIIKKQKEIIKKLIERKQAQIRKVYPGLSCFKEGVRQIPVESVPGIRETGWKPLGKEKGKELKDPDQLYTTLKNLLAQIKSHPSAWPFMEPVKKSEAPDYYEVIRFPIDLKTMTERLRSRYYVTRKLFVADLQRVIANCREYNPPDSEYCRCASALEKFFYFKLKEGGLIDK
Structure (SMILES),"activity change, negative = inhibition",Potency
FCOC(C(F)(F)F)C(F)(F)F,5.6%,
COc1ccc2[nH]cc(CCNc3nc(-c4cccc(NS(C)(=O)=O)c4)nc4ccccc34)c2c1,-9.04%,
CCCCCCn1nnc2sc(-c3ccccc3)cc2c1=O,6.09%,
Cc1csc(-c2nc3ccccc3n2C)n1,-8.33%,
CCCCCCCCCc1ccc(OCCOCCOCCOCCOCCOCCOCCOCCOCCO)cc1,27.3%,
O=P(O)(O)C(O)c1ccc2ccccc2c1 (centres undefined),9.85%,
CCCc1cc(=S)n2c([nH]c3ccccc32)c1C#N,,22.4 µM (active)
Oc1ccc(-c2c(-c3ccccc3)nn3c(C(F)(F)F)cc(C(F)(F)F)nc23)cc1,2.29%,
C=C1C(=CC=C2CCC[C@@]3(C)[C@@H]2CC[C@H]3[C@H](C)CCCC(C)C)C[C@@H](O)C[C@@H]1O,-15.3%,
CC1C(O)CC2C(C(=O)O)=CO[C@@H](O[C@H]3OC(CO)C(O)C(O)C3O)C21 (some centres undefined),2.16%,
Oc1ccc2c(c1)OCC1c3cc4c(cc3OC21)OCO4 (centres undefined),4.11%,
O=c1ccn([C@@H]2O[C@H](COP(=O)(O)OP(=O)(O)OP(=O)(O)O)[C@@H](O)[C@H]2O)c(=O)[nH]1,2.08%,
Cn1cc(-c2nc3cnc(N4CCNCC4)nc3n(CCC#N)c2=O)c2ccccc21,-38.3%,
COC(=O)N1CCC[C@@]2(CCN(C(=O)NC(C)C)C2)C1,-1.27%,
CCOCCOC(=O)C(C)Oc1ccc(Oc2ncc(C(F)(F)F)cc2Cl)cc1 (centres undefined),0%,
CCC(CCC(C)C1CCC2C3CC=C4CC(O)CC[C@@]4(C)C3CC[C@@]12C)C(C)C (some centres undefined),2.86%,
Cc1ccc(C)c(NC(=O)COC(=O)Cn2c(C)csc2=O)c1,-26.1%,
CC(C)[C@H]1CC[C@@H](C)C[C@H]1O,5.9% [at 0.501 µM],
CCOC(=O)Cn1c(=O)sc2cccc(Cl)c21,0.871%,
COC(=O)CC1C(C)(C)C(OC(C)=O)C2CC3=C4CC(=O)OC(c5ccoc5)[C@]4(C)CCC3[C@@]1(C)C2=O (some centres undefined),3.09%,
COc1ccc(CC(N)C(=O)NC2C(O)[C@H](n3cnc4c(N(C)C)ncnc43)O[C@@H]2CO)cc1 (some centres undefined),4.59%,
O=c1cc(-c2ccc(O)cc2)oc2c([C@@H]3O[C@H](CO)[C@@H](O)[C@H](O)[C@H]3O)c(O)cc(O)c12,-14.1%,
C[C@H]1CCC[C@@]2(C)CCCC[C@]12O,-21.9%,
Nc1nc2[nH]c(=O)c(=O)[nH]c2c(=O)[nH]1,3.18%,
CC(=O)N(c1ccc2oc(=O)sc2c1)S(=O)(=O)c1ccc(C)cc1,-8.64%,

Structure (SMILES),"activity change, negative = inhibition",Potency
COCCn1c(=O)c(CCc2ccccc2)nc2cncnc21,,inactive
CCNc1ncc2nc(CCc3ccccc3)c(=O)n(-c3ccc(OC)cc3)c2n1,2.19%,
O=C(c1cccnc1)N(c1cc2sc(=O)oc2c2ccccc12)S(=O)(=O)c1ccccc1,,31.6 µM (active)
C=CCC1CCC(=O)N2CCCC12 (centres undefined),-15.7% [at 135 µM],
CC1(C)O[C@@H]2C[C@@H]3[C@H]4C[C@@H](F)C5=CC(=O)C=C[C@]5(C)[C@@]4(F)[C@@H](O)C[C@]3(C)[C@]2(C(=O)CO)O1,-11.6%,
Nc1nc2c(nc(Cl)n2C2OC(CO)C(O)C2O)c(=O)[nH]1 (centres undefined),-3.22%,
O=C(Nc1ccc(O)cc1)c1ccccc1O,-15.8%,
COc1ccc2[nH]cc(CCNc3ncnc4ccc(-c5ccc(C(=O)N(C)C)cc5)cc34)c2c1,-4.79%,
Cc1ccc(Cl)cc1NC(=O)C(C)n1nnc2sc(-c3ccccc3)cc2c1=O (centres undefined),,31.6 µM (active)
COc1ccc(-c2nc3ccc(C(=O)NCc4ccc(C)cc4)cc3nc2-c2ccc(OC)cc2)cc1,-0.354%,
COCC(=O)N1CCC2(CCCN(c3ccccc3)C2)CC1,3.62%,
C[C@]12CC[C@@H]3C(=CCc4cc(O)ccc43)[C@@H]1CCC2=O,-0.875% [at 21.4 µM],
O=S(O)S(=O)(=O)O,0.862%,
O=c1c(CCc2ccccc2)nc2cncnc2n1C1CC1,0.326%,
CCOc1ccc(NC(=O)c2ncoc2-c2ccco2)cc1,-0.384%,
O=c1c(-c2cc(F)cc(F)c2)nc2cnc(Oc3ccccc3)nc2n1C[C@H]1CCCO1,-28.4%,
COc1ccc(-c2cn3cccnc3n2)cc1,,31.6 µM (active)
O=C(c1csnn1)N1CCC2(CC1)CN(c1ncccn1)C2,-3.32%,
C=CC(=O)c1ccc2ccccc2c1,-23.4%,
Cc1ccc(C2C(C#N)C(C#N)N3CCCN23)cc1 (centres undefined),,22.4 µM (active)
N#Cc1ccc(CN2CCCC3(CCN(C(=O)c4ccco4)CC3)C2)cc1,5.96%,
C[C@@H]1O[C@@H](OC[C@H]2O[C@@H](Oc3cc(O)c4c(c3)O[C@H](c3ccc(O)c(O)c3)CC4=O)[C@H](O)[C@@H](O)[C@@H]2O)[C@H](O)[C@H](O)[C@H]1O,-18.7%,
CC(C)c1cnc(NC(=O)Cc2ccccc2)s1,-7.71%,
CC(C)(O/N=C(\C(=O)N[C@@H]1C(=O)N2C(C(=O)[O-])=C(C[n+]3ccccc3)CS[C@@H]12)c1csc(N)n1)C(=O)O,-8.44% [at 21.4 µM],
CC1CC[C@@]23CCC4(C)[C@@]5(C)CCC6C(C)(C)C(O)CC[C@@]6(C)C5C=C[C@@]4(OC2=O)C3C1C (some centres undefined),-10.8%,

Structure (SMILES),"activity change, negative = inhibition",Potency
Cc1ccccc1CSCCNC(=O)c1ccc(Cl)c(S(=O)(=O)N2CCOCC2)c1,2.44%,
CS(=O)(=O)N1CCC2(CC1)CN(Cc1ccccc1)C2,-8.7%,
O=c1cnc2cnc(Nc3ccccc3)nc2n1Cc1ccc(F)cc1,-12.2%,
COc1ccccc1N1CCN(C[C@@H]2CN3C(=O)N(C)c4ccccc4C3=N2)CC1,-10.7%,
CC(C)(O)c1ccccc1CC[C@H](SCC1(CC(=O)O)CC1)c1cccc(/C=C/c2ccc3ccc(Cl)cc3n2)c1,,20 µM (active)
NNc1nnc(NN)c2ccccc12,-1.8%,
O=P(O)(O)OC[C@H](O)CO,-2.51%,
CCOC(=O)C1=C(C)Nc2sc(C(=O)c3ccc(Br)cc3)c(N)c2C1c1ccc(C(=O)OC)cc1 (centres undefined),,inactive
O=C(Nc1cccc(F)c1)N1CC2(CCN(C(=O)c3cnccn3)CC2)C1,-0.477%,
CC(O)[C@@H](N)C(=O)O (some centres undefined),-8.25%,
Cc1nc2cnc(N3CCN(C)CC3)nc2n(CCC#N)c1=O,-21%,
O=C1OC(C(O)CO)C(O)=C1O (centres undefined),-3.15%,
O=c1cc(-c2ccccc2)n2c(SCc3ccccc3)nnc2[nH]1,-22.5%,
C=C(C)C1CC=C(C)C(O)C1 (centres undefined),6.72%,
COc1ccccc1CNC(=O)c1ccc(N(C)S(=O)(=O)c2ccc(C)cc2)cc1,-9.17%,
Cc1ccc(CC2(O)CCN(CCOc3ccc(O)cc3)CC2)cc1,-13.7%,
C=C1/C(=C\C=C2\CCCC3(C)C2CCC3C(C)/C=C/C(O)C2CC2)CC(O)CC1O (centres undefined),-17%,
O=C(c1cc(C(F)(F)F)cc(C(F)(F)F)c1)N1CCC[C@@]2(CCN(c3ccccn3)C2)C1,-8.29%,
O=C(c1ccco1)N1CCC[C@@]2(CCN(c3ccccc3)C2)C1,-8.32%,
COc1cccc(Nc2ncc3ncc(=O)n(C4CC4)c3n2)c1,-6.14%,
CNc1ncnc2ccc(-c3cccc(NS(C)(=O)=O)c3)cc12,-6.27%,
CC(C)Cn1c(=O)c2ccccc2n2c(-c3cccc(Cl)c3)nnc12,-8.17%,
CCOC(=O)C(Cc1ccc(N)cc1)N1C(=O)c2ccccc2C1=O (centres undefined),,inactive
O=C(c1cc(C(F)(F)F)cc(C(F)(F)F)c1)N1CCC2(CCCN(c3ccccn3)C2)CC1,-12.1%,
CCCCCCCC/C=C\CCCCCCCC(=O)OC[C@H](CO)OC(C)=O,-5.32%,

Structure (SMILES),"activity change, negative = inhibition",Potency
Cc1cccc(CNc2cc(-c3ccccc3Cl)ncn2)c1,-15.1%,
CCN(Cc1ccncc1)C(=O)[C@@H](CO)c1ccccc1,7.28% [at 21.4 µM],
COc1cccc(Cn2c(=O)c(-c3cc(F)cc(F)c3)nc3cnc(OC)nc32)c1,-18.4%,
CC(=O)N1CCN(C(=O)c2cc(-c3ccc(C)o3)nc3ccccc23)CC1,,20 µM (active)
O=C(c1csnn1)N1CCC[C@@]2(CCN(c3cccc(-c4ccccc4)c3)C2)C1,-17.1%,
CC[C@H](C)[C@H](NC(=O)[C@@H](N)CCC(=O)O)C(=O)N[C@@H](CC(C)C)C(=O)N[C@@H](CC(=O)O)C(=O)N[C@H](C(=O)N1CCC[C@H]1C(=O)N[C@@H](CO)C(=O)N[C@H](C(=O)O)[C@@H](C)O)C(C)C,21.2%,
COCCNc1ncnc2ccc(-c3cccnc3)cc12,-18.5%,
NCCC(=O)c1ccccc1N,-13.8%,
Cc1cc(N(C)C)nc(Cl)n1,-23.2%,
Cc1cn([C@H]2CC(F)[C@@H](CO)O2)c(=O)[nH]c1=O (some centres undefined),-0.475%,
C[C@@H]1C[C@H]2[C@@H]3C[C@H](F)C4=CC(=O)C=C[C@@]4(C)[C@]3(F)[C@H](O)C[C@]2(C)[C@@]1(O)C(=O)CO,5.37% [at 21.4 µM],
O=c1[nH]c2ccccc2n2c(-c3ccccc3)nnc12,,22.4 µM (active)
Cc1ccc(S(=O)(=O)N2CCCCC2)cc1NC(=O)c1cccnc1,-1.42%,
Cc1ccccc1CSCCNC(=O)c1ccc(N(C)S(=O)(=O)c2ccccc2)cc1,,2.24 µM (active)
OCCN1CCN(CC/C=C2\c3ccccc3Sc3ccc(C(F)(F)F)cc32)CC1,4.51% [at 21.4 µM],
Cc1cc2nn(-c3ccc(Cl)cc3)nc2cc1NC(=O)C(C)C,0.272%,
O=C(O)C(O)[C@@](O)(Cc1ccc(O)cc1)C(=O)O (some centres undefined),1.54%,
COCCn1c(=O)c(-c2ccccc2)nc2cnc(N3CCOCC3)nc21,-22.9%,
CCCCC/C=C\CC1OC1CCCCCCCC(=O)O (centres undefined),13.4%,
O=C(NCc1ccccn1)c1ccc2nc(-c3ccco3)c(-c3ccco3)nc2c1,,11.2 µM (active)
CCc1nc(-c2cc(S(=O)(=O)N3CCN(c4ccc(OC)cc4)CC3)ccc2OC)no1,,25.1 µM (active)
COc1cc2c(cc1OC)CC(=O)N(CCCN(C)C[C@H]1Cc3cc(OC)c(OC)cc31)CC2,-3.71%,
CC(O)COc1ccccc1 (centres undefined),-19.1%,
C=CCOC(=O)C(=C)C,0%,
